Our source for the outcome and AC50 values is PubChem BioAssay (EPA / NIEHS).

Assay [1] in a line: ATG_CRE_CIS: Attagene CIS-FACTORIAL HepG2 Assay for human cAMP Responsive Element (CRE) binding protein 3 (AID 2282926). The settings on record: HepG2 CRE cis-reporter, Attagene multiplexed mRNA; actives raise or lower the signal. In outline: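 Endogenous transcription factor activity read via CRE-regulated reporter transcripts in transfected HepG2 cells. After 24 h exposure, RNA was reverse-transcribed, amplified, fluorescently labelled and sized by capillary electrophoresis; gain or loss fitted against DMSO.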

Assay [2] has as its target CCAAT/enhancer-binding protein beta (Homo sapiens) (UniProt P17676). As to the kind of experiment: ATG_C_EBP_CIS: Attagene CIS-FACTORIAL HepG2 Assay for human CCAAT/Enhancer Binding Protein (C/EBP) beta (AID 2282927). Particulars: HepG2 Attagene cis-factorial transcription factor reporter; actives raise or lower the signal. In outline:
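Endogenous transcription factor activity in human liver HepG2 cells is inferred from induction of a CEBPB-linked reporter mRNA. Exposure lasts 24 h; activity is fitted in both directions relative to DMSO.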

Assay [3] is described as follows: ATG_CMV_CIS: Attagene CIS-FACTORIAL HepG2 Assay for human CMV (Internal Marker) (AID 2282928).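 Further: endpoint acts as a background internal control marker rather than a target.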 Particulars: HepG2 CMV promoter reporter, transcription factor profiling; actives raise or lower the signal. In outline:
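Readout: fluorescent reporter cDNA fragments separated by capillary electrophoresis after RT-PCR and HpaI cut. Cells: HepG2 carrying transfected cis-promoter reporter constructs, dosed 24 h. Endpoint serves as background internal-marker control, fit bidirectionally versus DMSO.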

Assay [4] can be described thus: ATG_AP_1_CIS: Attagene CIS-FACTORIAL HepG2 Assay for human Activator Protein 1 (AP-1) (AID 2282931). Particulars: HepG2 Attagene cis-factorial AP-1 reporter mRNA; actives raise or lower the signal. In outline: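 Reporter transcripts were measured 24 h after dosing by RT-PCR and capillary electrophoresis of fluorescent fragments. Cells: HepG2 carrying transfected cis-regulated reporter constructs reading endogenous factor activity. Gain or loss fitted against DMSO.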

Assay [5] can be described thus: ATG_AP_2_CIS: Attagene CIS-FACTORIAL HepG2 Assay for human Activator Protein 2 (AP-2) (AID 2282932). The settings on record: HepG2 AP-2 cis-reporter, Attagene transcription factor profiling; actives raise or lower the signal. In outline: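 Transiently transfected HepG2 cells are exposed to chemical for 24 h. Reporter transcripts are then measured as fluorescence following RT-PCR and capillary separation, and gain- or loss-of-signal is fitted relative to DMSO.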

Assay [6] can be described thus: ATG_BRE_CIS: Attagene CIS-FACTORIAL HepG2 Assay for human Bone Morphogenetic Protein (BMP) Response Element (BRE) (AID 2282933). The settings on record: HepG2 BMP response element reporter, Attagene transcription factor profiling; actives raise or lower the signal. In outline:
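Endogenous transcription factor activity read in transiently transfected HepG2 cells after 24 h chemical exposure. Bidirectional curve fitting against DMSO; readout is reporter transcript level by RT-PCR with capillary electrophoresis of labelled products.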

In assay [7] the target is Transcription factor E2F1 (Homo sapiens) (UniProt Q01094). Description: ATG_E2F_CIS: Attagene CIS-FACTORIAL HepG2 Assay for human E2F Transcription Factor 1 (AID 2282935). The settings on record: HepG2 Attagene cis-reporter, E2F reporter RNA transcripts; actives raise or lower the signal. In outline:
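Fluorescent RT-PCR products, digested with HpaI for 2 h at 37 C, are separated by capillary electrophoresis. Source RNA comes from transfected HepG2 cultures treated for 24 h.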

The nature of assay [8]: ATG_E_Box_CIS: Attagene CIS-FACTORIAL HepG2 Assay for human Enhancer Box (E-box) (AID 2282936). Particulars: HepG2 E-box cis-reporter transcription, actives raise or lower the signal. In outline: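 Fluorescent reporter fragments separated by capillary electrophoresis gave the signal; mRNA came from HepG2 cells transfected with cis-element reporters and treated 24 h. Curves fitted bidirectionally relative to DMSO controls.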

The nature of assay [9]: ATG_M_61_CIS: Attagene CIS-FACTORIAL HepG2 Assay for M61 Transcription Factor (Internal Marker) (AID 2282937). The settings on record: HepG2 Attagene CIS-FACTORIAL M61 internal marker reporter; actives raise or lower the signal. In outline: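 Readout: fluorescent reporter mRNA fragments resolved by capillary electrophoresis after RT-PCR. Transiently transfected human HepG2 cells carried MRTU constructs reporting endogenous TF activity; 24 h chemical exposure; gain or loss of signal fitted relative to DMSO.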

A short description of assay [10]: ATG_EGR_CIS: Attagene CIS-FACTORIAL HepG2 Assay for human Early Growth Response 1 (EGR1) (AID 2282938). The settings on record: HepG2 Attagene CIS-FACTORIAL EGR reporter mRNA; actives raise or lower the signal. In outline: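 Read-out: fluorescent reporter-mRNA fragments resolved by capillary electrophoresis after RT-PCR, 24 h post-dose in transiently transfected HepG2. Endogenous transcription-factor activity reported via cis-element-regulated reporter units; gain or loss fitted relative to DMSO.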

Assay [11] is described as follows: ATG_M_19_CIS: Attagene CIS-FACTORIAL HepG2 Assay for M19 Transcription Factor (Internal Marker) (AID 2282939). The settings on record: HepG2 Attagene CIS-FACTORIAL M19 internal marker reporter; actives raise or lower the signal. In outline:
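Internal marker readout, fitted in both directions against DMSO, from HepG2 cells carrying transfected cis-element reporter constructs; RT-PCR and capillary electrophoresis of reporter mRNA after 24 h exposure.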

A short description of assay [12]: ATG_GATA_CIS: Attagene CIS-FACTORIAL HepG2 Assay for human GATA Binding Protein (AID 2282944). Particulars: HepG2 GATA cis-element reporter, Attagene multiplex mRNA; actives raise or lower the signal. In outline: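 Reporter transcripts from a GATA cis-regulated unit, among multiplexed reporters in transfected HepG2 cells, were measured by RT-PCR with capillary electrophoresis after 24 h dosing. Induction or loss scored relative to DMSO.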

A short description of assay [13]: ATG_GLI_CIS: Attagene CIS-FACTORIAL HepG2 Assay for human Zinc Finger Protein GLI1 (AID 2282945). Particulars: HepG2, Attagene cis-factorial reporter mRNA, GLI element; actives raise or lower the signal. In outline:
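Bidirectional curve fits relative to DMSO, using reporter mRNA levels from RT-PCR plus capillary electrophoresis. Cells were HepG2 transiently carrying cis-regulated reporter constructs, harvested 24 h after dosing.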

Assay [14] is described as follows: ATG_ISRE_CIS: Attagene CIS-FACTORIAL HepG2 Assay for human Interferon Regulatory Factor 1 (IRF1) binding to an Interferon-Stimulated Response Element (ISRE) (AID 2282948). The settings on record: HepG2 ISRE cis-reporter (Attagene), mRNA transcription readout; actives raise or lower the signal. In outline: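 Read-out: fluorescent RT-PCR products resolved by capillary electrophoresis, reporting endogenous transcription factor activity via ISRE-driven reporter mRNA in transfected HepG2 cells dosed for 24 h; gain or loss fitted relative to DMSO.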

Assay [15] in a line: ATG_M_32_CIS: Attagene CIS-FACTORIAL HepG2 Assay for M32 Transcription Factor (Internal Marker) (AID 2282949).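 Further: background control marker of the multiplexed CIS panel rather than a real target.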 Particulars: HepG2 Attagene cis-factorial M32 reporter, mRNA; actives raise or lower the signal. In outline:
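Transient MRTU transfection of HepG2; 24 h compound treatment; TriZol RNA, oligo(dT) RT, reporter PCR, 6-FAM primer extension, HpaI cut, CE. Gain/loss of signal vs DMSO.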

Assay [16] in a line: ATG_MRE_CIS: Attagene CIS-FACTORIAL HepG2 Assay for human Metal Responsive Element (MRE) (AID 2282954). Particulars: HepG2 MRE cis-reporter transcription, Attagene multiplex; actives raise or lower the signal. In outline:
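Multiplexed cis-reporter assay in human HepG2 liver cells, 24 h incubation with test chemical. Reporter transcripts measured by RT-PCR and capillary electrophoresis; values from bidirectional curve fitting versus DMSO.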

In assay [17] the target is Paired box protein Pax-6 (Homo sapiens) (UniProt P26367). Description: ATG_Pax6_CIS: Attagene CIS-FACTORIAL HepG2 Assay for human Paired Box 6 (PAX6) (AID 2282956). The settings on record: HepG2 CIS-FACTORIAL PAX6 reporter transcription, RNA readout; actives raise or lower the signal. In outline:
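Readout: reporter transcript fluorescence after RT-PCR and capillary electrophoresis. Cells: HepG2, transiently transfected with cis-regulated MRTUs. Exposure 24 h. Gain or loss of signal fitted bidirectionally relative to DMSO.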

Assay [18] can be described thus: ATG_PXRE_CIS: Attagene CIS-FACTORIAL HepG2 Assay for human Pregnane X Receptor Element (PXRE) (AID 2282957). Particulars: HepG2 Attagene CIS-FACTORIAL PXRE reporter, mRNA; actives raise or lower the signal. In outline: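 Reporter transcripts under endogenous PXR-responsive cis-regulation quantified from total RNA of transfected HepG2 cells 24 h post-dosing, via RT-PCR with fluorescent primer extension and capillary electrophoresis. Gain or loss of signal fitted against DMSO baseline.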

The target of assay [19] is Transcription factor Sp1 (Homo sapiens) (UniProt P08047). As to the kind of experiment: ATG_Sp1_CIS: Attagene CIS-FACTORIAL HepG2 Assay for human Specificity Protein 1 (Sp1) (AID 2282961). Particulars: HepG2 Sp1 cis-reporter transcription, actives raise or lower the signal. In outline:
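Read-out: fluorescence of 6-FAM-labeled, HpaI-digested RT-PCR products separated by capillary electrophoresis. HepG2 cells carried transfected cis-element reporter units and were exposed to chemicals for 24 h; gain or loss of signal fitted relative to DMSO.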

The target of assay [20] is Signal transducer and activator of transcription 3 (Homo sapiens) (UniProt P40763). Description: ATG_STAT3_CIS: Attagene CIS-FACTORIAL HepG2 Assay for human Signal Transducer and Activator of Transcription 3 (STAT3) (AID 2282963). The settings on record: HepG2, Attagene cis-factorial STAT3 reporter transcription; actives raise or lower the signal. In outline:
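Cis-factorial format: endogenous transcription factors in HepG2 drive transfected reporter units. After 24 h treatment, reporter RNA was reverse-transcribed, amplified, FAM-labelled and HpaI-digested before CE analysis; activity scored in both directions against DMSO.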

The source made the active and inactive calls. How the source made its calls: active means hit-call score of the fitted dose curve at least 0.9, where 1 is the maximum; inactive means score below 0.9.

Sequence of Signal transducer and activator of transcription 3 (Homo sapiens) (P40763 whole entry, looked up): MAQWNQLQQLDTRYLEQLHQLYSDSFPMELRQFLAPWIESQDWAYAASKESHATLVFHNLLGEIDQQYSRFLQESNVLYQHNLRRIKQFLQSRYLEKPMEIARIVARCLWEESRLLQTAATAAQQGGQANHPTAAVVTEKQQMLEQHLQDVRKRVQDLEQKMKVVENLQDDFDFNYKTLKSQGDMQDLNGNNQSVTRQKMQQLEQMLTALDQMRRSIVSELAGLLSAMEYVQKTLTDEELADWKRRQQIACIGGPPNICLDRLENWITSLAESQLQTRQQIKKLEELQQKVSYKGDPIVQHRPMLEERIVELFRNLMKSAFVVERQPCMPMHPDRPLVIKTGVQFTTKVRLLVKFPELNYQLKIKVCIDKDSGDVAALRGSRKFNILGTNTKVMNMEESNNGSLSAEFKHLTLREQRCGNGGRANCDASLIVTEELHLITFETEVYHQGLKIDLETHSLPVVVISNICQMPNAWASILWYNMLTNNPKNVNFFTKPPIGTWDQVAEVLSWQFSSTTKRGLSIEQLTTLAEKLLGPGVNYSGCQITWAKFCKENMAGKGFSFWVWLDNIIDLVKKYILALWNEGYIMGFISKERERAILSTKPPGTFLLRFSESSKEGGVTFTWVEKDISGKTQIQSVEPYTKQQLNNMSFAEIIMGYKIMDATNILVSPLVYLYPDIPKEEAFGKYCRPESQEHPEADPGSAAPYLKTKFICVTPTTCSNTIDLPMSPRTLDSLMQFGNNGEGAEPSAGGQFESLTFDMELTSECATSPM
Sequence of Transcription factor E2F1 (Homo sapiens) (Q01094 whole entry, looked up): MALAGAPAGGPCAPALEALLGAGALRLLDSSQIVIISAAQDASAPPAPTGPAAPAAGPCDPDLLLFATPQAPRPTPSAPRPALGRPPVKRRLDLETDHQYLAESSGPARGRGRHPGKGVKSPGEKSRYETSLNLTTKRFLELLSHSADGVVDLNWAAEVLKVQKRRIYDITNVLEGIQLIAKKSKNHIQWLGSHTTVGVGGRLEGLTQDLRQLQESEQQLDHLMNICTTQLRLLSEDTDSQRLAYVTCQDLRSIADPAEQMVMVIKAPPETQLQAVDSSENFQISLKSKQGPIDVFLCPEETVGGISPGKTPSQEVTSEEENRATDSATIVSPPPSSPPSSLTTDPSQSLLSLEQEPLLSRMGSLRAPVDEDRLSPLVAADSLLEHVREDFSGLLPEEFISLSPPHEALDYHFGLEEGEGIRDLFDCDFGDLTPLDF
Sequence of Transcription factor Sp1 (Homo sapiens) (P08047 whole entry, looked up): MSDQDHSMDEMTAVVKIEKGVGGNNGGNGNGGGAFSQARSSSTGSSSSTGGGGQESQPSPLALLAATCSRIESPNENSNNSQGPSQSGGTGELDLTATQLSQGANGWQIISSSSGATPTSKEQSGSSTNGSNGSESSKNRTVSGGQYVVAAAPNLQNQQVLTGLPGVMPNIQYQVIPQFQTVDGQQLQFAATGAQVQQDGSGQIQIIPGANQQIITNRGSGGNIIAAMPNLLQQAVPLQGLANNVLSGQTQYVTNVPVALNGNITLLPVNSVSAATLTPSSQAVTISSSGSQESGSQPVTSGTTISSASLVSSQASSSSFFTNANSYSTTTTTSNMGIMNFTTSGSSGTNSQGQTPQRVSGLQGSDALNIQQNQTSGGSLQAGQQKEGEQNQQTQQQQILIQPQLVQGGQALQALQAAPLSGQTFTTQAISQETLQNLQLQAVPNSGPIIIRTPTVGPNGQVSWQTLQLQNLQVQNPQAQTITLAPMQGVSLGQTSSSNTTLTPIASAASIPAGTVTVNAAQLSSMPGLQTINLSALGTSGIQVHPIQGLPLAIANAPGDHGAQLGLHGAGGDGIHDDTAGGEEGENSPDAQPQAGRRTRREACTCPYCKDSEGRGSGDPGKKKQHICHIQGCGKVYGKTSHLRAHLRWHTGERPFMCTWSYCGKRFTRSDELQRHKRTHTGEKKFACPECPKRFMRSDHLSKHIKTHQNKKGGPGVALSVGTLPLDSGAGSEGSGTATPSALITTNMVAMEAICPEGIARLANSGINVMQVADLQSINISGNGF
Sequence of Paired box protein Pax-6 (Homo sapiens) (P26367 whole entry, looked up): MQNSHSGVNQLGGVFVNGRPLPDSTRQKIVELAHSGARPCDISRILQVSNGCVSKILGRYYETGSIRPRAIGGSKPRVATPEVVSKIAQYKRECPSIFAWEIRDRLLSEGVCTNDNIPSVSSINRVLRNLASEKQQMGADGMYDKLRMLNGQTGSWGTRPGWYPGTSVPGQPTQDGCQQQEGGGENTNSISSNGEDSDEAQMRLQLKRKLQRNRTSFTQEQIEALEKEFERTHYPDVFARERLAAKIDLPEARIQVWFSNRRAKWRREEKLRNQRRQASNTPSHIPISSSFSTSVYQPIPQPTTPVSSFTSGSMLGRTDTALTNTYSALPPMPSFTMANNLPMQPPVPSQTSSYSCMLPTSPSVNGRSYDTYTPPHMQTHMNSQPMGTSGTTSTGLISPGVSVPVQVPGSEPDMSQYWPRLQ
Sequence of CCAAT/enhancer-binding protein beta (Homo sapiens) (P17676 whole entry, looked up): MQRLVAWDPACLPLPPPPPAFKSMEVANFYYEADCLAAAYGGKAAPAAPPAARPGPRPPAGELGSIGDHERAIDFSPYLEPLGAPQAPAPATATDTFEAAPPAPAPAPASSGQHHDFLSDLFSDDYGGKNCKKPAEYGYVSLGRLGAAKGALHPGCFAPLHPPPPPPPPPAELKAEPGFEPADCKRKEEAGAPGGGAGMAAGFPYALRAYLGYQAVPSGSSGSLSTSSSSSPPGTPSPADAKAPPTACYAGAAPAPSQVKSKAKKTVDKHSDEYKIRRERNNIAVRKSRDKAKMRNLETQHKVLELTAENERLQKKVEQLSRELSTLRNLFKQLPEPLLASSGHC

Turning to `CCCC(=O)OC`, the result in assay [1], in [2], in assay [3], in [4], in assay [5] and in assay [6] was inactive. Further, the call in [7], in [8], in assay [9], in [10], in assay [11] and in [12] was inactive. For the same compound, the outcome in assay [13], in assay [14], in assay [15], in assay [16], in assay [17] and in assay [18] was inactive. For the same compound, the result in assay [19] and in assay [20] was inactive.

For the compound `COc1ccccc1OCC(O)CO` (stereo not given), the call in assay [1], in assay [2], in [3], in assay [4], in assay [5] and in [6] was inactive. Besides, the compound was called inactive in assay [7], in assay [8], in assay [9], in [10], in assay [11] and in assay [12]. For the same compound, the outcome in [13], in [14], in assay [15], in assay [16], in assay [17] and in assay [18] was inactive. In addition, the compound was called inactive in assay [19] and in assay [20].

Take `C[C@H]1C[C@H]2[C@@H]3CCC4=CC(=O)C=C[C@]4(C)[C@@]3(F)[C@@H](O)C[C@]2(C)[C@@]1(O)C(=O)CO`: the call in assay [1], in assay [2], in [3], in [4], in assay [5] and in [7] was inactive. Moreover, the outcome in assay [8], in [9], in [11], in assay [12], in assay [13] and in assay [14] was inactive. Moreover, the compound was classed as inactive in [15], in [19] and in assay [20]. Besides, the AC50 (as a rule, the concentration at which the activity in the assay is half-maximal) in [6] is 73.3 µM (active); in assay [10] it was 100 µM (active); in assay [16] it was 80.1 µM (active); in [17] it was 69 µM (active); in assay [18], 9.62 µM (active).
